Measurements taken from PubChem BioAssay (Tox21).
Inconclusive results are not listed. The source made the active and inactive calls. Unless noted, calls follow the shape of the dose curve; as a rule, active = well fitted curve in the direction sought with a large enough effect in the repeat runs; inconclusive = weak or mixed curves; inactive = no such curve, though single readings can be large; an effect the other way counts as inactive or inconclusive.

Legend:
[1] = A CellTox Green Cytotoxicity Assay to monitor cytotoxicity in HepG2 cells - 32 hour (AID 1224883); also: potency is read from the fitted curve at half-maximal effect; nearly all actives have a fitted effect of over 50% in size
Procedure, shortened: (§1)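 Nonlytic assay: viable cells exclude the dye, so fluorescence scales with cell death. HepG2 at 600 cells/well, compounds added after 5 h, signal read across 40 h.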

[2] = A CellTox Green Cytotoxicity Assay to monitor cytotoxicity in HEK293 cells - 8 hour (AID 1224884); also: nearly all actives have a fitted effect of over 35% in size; also: potency is read from the fitted curve at half-maximal effect
Procedure, shortened: (§2)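 Seeding of HEK293 cells together with cytotoxicity dye preceded a 5 h incubation at 37 C/5% CO2. Test compounds in DMSO were then added and fluorescence monitored across 40 h.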

[3] = qHTS RealTime-Glo MT Cell Viability Assay in HepG2 cells - 16 hour (AID 1224885); also: % is scaled to controls: 0 for no effect and ±100 for the full control effect; nearly all actives have a fitted effect of over 50% in size
Procedure, shortened: (§3)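 Real-time, nonlytic viability: 600 HepG2 cells/well mixed with NanoLuc enzyme plus prosubstrate; 5 h settle, compound (DMSO) added by pintool; luminescence monitored over 40 h at 37 C.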

[4] = qHTS RealTime-Glo MT Cell Viability Assay in HEK293 cells - 24 hour (AID 1224886); also: nearly all actives have a fitted effect of over 50% in size; also: potency is read from the fitted curve at half-maximal effect
Procedure, shortened: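 Cells + reagent dispensed (600 cells/well, HEK293) → 5 h at 37 C/5% CO2 → 23 nL compound in DMSO pinned → 40 h at 37 C → luminescence read at 0, 8, 16, 24, 32, 40 h.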

[5] = qHTS RealTime-Glo MT Cell Viability Assay in HEK293 cells - 8 hour (AID 1224887); also: top concentration of the series differs between compounds; % is scaled to controls: 0 for no effect and ±100 for the full control effect; nearly all actives have a fitted effect of over 50% in size
Procedure, shortened: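 Tox21 screen in HEK293 using RealTime-Glo MT chemistry, with cells and reagent co-dispensed. Luminescence proportional to viable cell number was captured at intervals during 40 h compound exposure at 37 C.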

[6] = A CellTox Green Cytotoxicity Assay to monitor cytotoxicity in HEK293 cells - 16 hour (AID 1224888); also: nearly all actives have a fitted effect of over 35% in size; also: potency is read from the fitted curve at half-maximal effect
Procedure, shortened: as §2

[7] = qHTS assay to identify small molecule antagonists of the androgen receptor (AR) signaling pathway using the MDA cell line in the presence of 0.5 nM R1881 - cell viability counter screen (AID 1259242); also: nearly all actives have a fitted effect of over 45% in size; also: potency is read from the fitted curve at half-maximal effect
Procedure, shortened: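 R1881 at 0.5 nM final stimulated MDA-kb2 cells during 16 hr compound treatment at 37C. Cytotoxicity read: CellTiter-Fluor fluorescence after 30 min.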

[8] = molecular target: Estrogen receptor (Homo sapiens) (UniProt P03372); test: qHTS assay to identify small molecule antagonists of the estrogen receptor alpha (ER-alpha) signaling pathway using the BG1 cell line in the presence of 0.1 nM 17-beta-estradiol (AID 1259244); also: nearly all actives have a fitted effect of over 50% in size; also: potency is read from the fitted curve at half-maximal effect
Procedure, shortened: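 VM7Luc4E2; 4xERE-luciferase; 0.1 nM E2 final; 22 h co-incubation, 37C; ONE-Glo luminescence after 30 min at room temperature.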

[9] = qHTS assay to identify small molecule HDAC inhibitors (AID 1259364);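 also: wild-type HCT-116 cells with endogenous class I/II HDAC activity; top concentration of the series differs between compounds; % is scaled to controls: 0 for no effect and ±100 for the full control effect; nearly all actives have a fitted effect of over 45% in size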
Procedure, shortened: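 Relative class I and II HDAC activity is taken from the luminogenic signal in HCT-116 cells, with compound exposure 2 hr and reagent development 30 min at room temperature.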

[10] = qHTS assay to identify small molecule HDAC inhibitors - cell viability counter screen (AID 1259365)
Procedure, shortened: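 After overnight seeding at 1,500 cells per well, wild-type HCT-116 cultures took up compounds in DMSO for 2hr at 37 C. Viable cell content came from luminescence with CellTiter-Glo.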

[11] = qHTS assay to identify small molecule agonists of the sonic hedgehog signaling (Shh) pathway - cell viability counter screen (AID 1259366)
Procedure, shortened: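 Same-well cytotoxicity read. Gli1-Luc reporter 3T3 cells; compounds 24hr, 37C/5% CO2; CellTiter-Fluor fluorescence.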

[12] = qHTS assay to identify small molecule agonists of the sonic hedgehog signaling (Shh) pathway (AID 1259368; calls by dose curve;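 also: NIH/3T3-derived 3T3Gli1-Luc cells carrying a stable Gli1-driven firefly luciferase reporter; series mostly up to about 92 µM; % is scaled to controls: 0 for no effect and ±100 for the full control effect; nearly all actives have a fitted effect of over 15% in size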)
Procedure, shortened: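 Mouse fibroblast (NIH/3T3) reporter cells with stably integrated Gli1-Luc were treated 24 hr with compound; firefly luciferase luminescence served as the read-out.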

[13] = qHTS assay to identify small molecule antagonists of the sonic hedgehog signaling (Shh) pathway (AID 1259369; calls by dose curve; also: nearly all actives have a fitted effect of over 45% in size; also: potency is read from the fitted curve at half-maximal effect)
Procedure, shortened: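 Conditioned medium drives Shh signalling in 3T3Gli1-Luc cells; compounds in DMSO co-applied, 24hr at 37 C, then luciferase luminescence.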

[14] = A CellTox Green Cytotoxicity Assay to monitor cytotoxicity in HepG2 cells - 0 hour (AID 1224882); also: % is scaled to controls: 0 for no effect and ±100 for the full control effect; nearly all actives have a fitted effect of over 35% in size
Procedure, shortened: as §1

[15] = qHTS RealTime-Glo MT Cell Viability Assay in HepG2 cells - 0 hour (AID 1224889)
Procedure, shortened: as §3

[16] = A CellTox Green Cytotoxicity Assay to monitor cytotoxicity in HepG2 cells - 8 hour (AID 1224890); also: % is scaled to controls: 0 for no effect and ±100 for the full control effect; nearly all actives have a fitted effect of over 45% in size
Procedure, shortened: as §1

[17] = qHTS assay to identify small molecule antagonists of the estrogen receptor alpha (ER-alpha) signaling pathway using the BG1 cell line in the presence of 0.1 nM 17-beta-estradiol - cell viability counter screen (AID 1259241); also: % is scaled to controls: 0 for no effect and ±100 for the full control effect; nearly all actives have a fitted effect of over 40% in size
Procedure, shortened: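 Estradiol-stimulated (0.1 nM) VM7Luc4E2 cells exposed to compounds 22 hr; viability measured by fluorescence of cleaved CellTiter-Fluor substrate after 30 min.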

[18] = qHTS assay to identify small molecule antagonists of the sonic hedgehog signaling (Shh) pathway - cell viability counter screen (AID 1259367); also: % is scaled to controls: 0 for no effect and ±100 for the full control effect; nearly all actives have a fitted effect of over 55% in size
Procedure, shortened: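 NIH/3T3-derived Gli1-Luc reporter cells (2,000 per well) rested 4 hr at 37 C, then received DMSO compounds plus conditioned medium. After 23 hr of treatment, CellTiter-Fluor was added for 1 hr at 37C and fluorescence read.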

[19] = qHTS assay to identify small molecule phospholipidosis (PLD) inducers (AID 1259344; active = well fitted curve in the direction sought with a large enough effect; an effect the other way counts as inactive or inconclusive; also: % is scaled to controls: 0 for no effect and ±100 for the full control effect)
Procedure, shortened: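 HepG2 cells on collagen I, attached 4 h at 37 C, were co-treated with compound and LipidTOX Red dye for 24 h at 37 C, then fixed with paraformaldehyde plus Hoechst 33342 and imaged by high-content microscopy for phospholipid accumulation.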

[20] = molecular target: Androgen receptor (Homo sapiens) (UniProt P10275); test: qHTS assay to identify small molecule antagonists of the androgen receptor (AR) signaling pathway using the MDA cell line in the presence of 0.5 nM R1881 (AID 1259243)
Procedure, shortened: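 We exposed MDA-kb2 cells to compounds under 0.5 nM R1881 stimulation for 16 hr at 37C and quantified MMTV-driven luciferase by luminescence.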

Estrogen receptor (Homo sapiens), sequence (P03372 whole entry, looked up): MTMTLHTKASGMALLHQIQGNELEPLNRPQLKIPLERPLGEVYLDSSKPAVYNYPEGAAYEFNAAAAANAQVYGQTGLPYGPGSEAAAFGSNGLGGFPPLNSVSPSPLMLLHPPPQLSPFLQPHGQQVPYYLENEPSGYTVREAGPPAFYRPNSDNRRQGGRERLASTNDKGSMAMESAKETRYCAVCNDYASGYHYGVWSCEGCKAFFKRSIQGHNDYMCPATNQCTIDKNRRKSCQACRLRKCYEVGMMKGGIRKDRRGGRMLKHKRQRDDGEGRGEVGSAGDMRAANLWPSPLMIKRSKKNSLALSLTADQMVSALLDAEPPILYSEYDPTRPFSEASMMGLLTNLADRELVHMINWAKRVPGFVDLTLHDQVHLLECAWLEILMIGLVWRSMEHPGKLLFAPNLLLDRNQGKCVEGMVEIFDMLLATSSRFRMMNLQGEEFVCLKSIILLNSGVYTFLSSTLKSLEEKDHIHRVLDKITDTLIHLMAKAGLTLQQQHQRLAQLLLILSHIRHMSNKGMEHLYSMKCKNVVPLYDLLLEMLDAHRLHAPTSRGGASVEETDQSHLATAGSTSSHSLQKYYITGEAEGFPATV
Androgen receptor (Homo sapiens), sequence (P10275 whole entry, looked up): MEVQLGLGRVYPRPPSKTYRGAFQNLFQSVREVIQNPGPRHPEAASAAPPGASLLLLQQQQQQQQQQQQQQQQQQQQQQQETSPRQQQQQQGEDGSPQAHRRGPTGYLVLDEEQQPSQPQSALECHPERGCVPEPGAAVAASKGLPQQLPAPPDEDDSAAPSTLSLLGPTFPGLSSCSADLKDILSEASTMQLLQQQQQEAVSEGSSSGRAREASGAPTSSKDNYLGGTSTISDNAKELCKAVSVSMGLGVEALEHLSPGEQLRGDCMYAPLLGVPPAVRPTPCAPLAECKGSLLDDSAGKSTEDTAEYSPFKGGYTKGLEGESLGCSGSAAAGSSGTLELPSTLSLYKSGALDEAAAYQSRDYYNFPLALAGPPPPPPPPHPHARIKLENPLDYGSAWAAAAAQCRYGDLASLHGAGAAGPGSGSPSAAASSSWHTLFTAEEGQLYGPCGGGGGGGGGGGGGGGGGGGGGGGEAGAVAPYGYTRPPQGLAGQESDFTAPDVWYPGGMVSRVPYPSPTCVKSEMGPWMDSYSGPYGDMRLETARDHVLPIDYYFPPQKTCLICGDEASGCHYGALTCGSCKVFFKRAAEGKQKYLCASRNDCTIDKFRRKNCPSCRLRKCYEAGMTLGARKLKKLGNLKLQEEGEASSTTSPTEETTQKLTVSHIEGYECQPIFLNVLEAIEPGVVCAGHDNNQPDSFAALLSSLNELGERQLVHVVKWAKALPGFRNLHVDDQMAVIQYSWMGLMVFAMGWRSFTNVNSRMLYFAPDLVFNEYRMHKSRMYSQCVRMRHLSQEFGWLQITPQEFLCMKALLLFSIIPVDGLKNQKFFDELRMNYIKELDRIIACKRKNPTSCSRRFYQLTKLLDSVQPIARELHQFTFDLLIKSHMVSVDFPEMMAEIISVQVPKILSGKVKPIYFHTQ

CCOC(=O)Cc1cccc2ccccc12
inactive: Potency [2] | Potency [3] | Potency [4] | Potency [5] | Potency [6] | Potency [7] | Potency [8] | Potency [9] | Potency [10] | Potency [11] | outcome [12] | Potency [13]
active: Potency [1] 21.9 µM

CC(C)=CCC/C(C)=C/CC/C(C)=C/CO
active: Potency [13] 43.3 µM
inactive: Potency [14] | Potency [2] | Potency [15] | Potency [16] | Potency [17] | Potency [7] | Potency [9] | Potency [10] | Potency [11] | Potency [18] | outcome [12]

CN1CCC(N(Cc2cccs2)c2ccccc2)CC1
active: Potency [1] 21.3 µM | Potency [2] 19 µM | Potency [6] 19 µM
inactive: Potency [3] | Potency [4] | Potency [5] | Potency [15] | Potency [17] | Potency [7] | Potency [8] | PLD induction [19] -4.03% [at 7.66 µM] | Potency [9] | Potency [10] | Potency [11] | outcome [12]

CCCCCCOC(=O)NC(=N)c1ccc(NCc2nc3cc(C(=O)N(CCC(=O)OCC)c4ccccn4)ccc3n2C)cc1
active: Potency [4] 9.52 µM | Potency [7] 26.6 µM | Potency [8] 23.7 µM | Potency [13] 1.19 µM
inactive: Potency [14] | Potency [2] | Potency [15] | Potency [16] | Potency [10] | outcome [12]

C#C[C@]1(O)CC[C@H]2[C@@H]3CCc4cc(OC5CCCC5)ccc4[C@H]3CC[C@@]21C
inactive: Potency [14] | Potency [2] | Potency [6] | Potency [15] | Potency [17] | Potency [7] | Potency [19] | Potency [9] | Potency [10] | Potency [11] | Potency [18] | outcome [12] | Potency [13]

COc1ccc2cccc(CCNC(C)=O)c2c1
inactive: Potency [2] | Potency [4] | Potency [5] | Potency [6] | Potency [15] | Potency [17] | Potency [7] | Potency [20] | Potency [8] | Potency [9] | Potency [10] | Potency [11] | outcome [12] | Potency [13]
